The term Inhibition denotes the percentage by which the read-out fell short of the control.

For 40 molecules, Inhibition results are on record in ChEMBL document CHEMBL1157539, “Thousands of chemical starting points for antimalarial lead identification” (Nature, 2010).

The subject of the first assay is Plasmodium falciparum. Kind of assay: GSK_TCMDC: Inhibition of Plasmodium falciparum 3D7 in whole red blood cells, using parasite LDH activity as an index of growth. Test compounds present at 2uM. It counts as functional.
`COc1ccc2nc3cc(Cl)ccc3c(NCCO)c2c1.Cl` gave an Inhibition of 100%. As to `Cn1c(N)c(N=O)c(=O)[nH]c1=O`, the Inhibition was 97%. The same measure, in the same setting: next, `COc1ccc(CCC(C)N2CC(N)C(c3cn(C)c4cnccc34)C2)cc1.Cl` (configuration not stated): 98%. The molecule `O=C(Nc1cccc(-c2ccc(-c3nc4ccccc4[nH]3)cc2)c1)c1csnn1` showed an Inhibition of 91%. The same measure, in the same setting: next, `CC(C)NCc1ccc(-c2cccc(CN3CCC(c4ccccc4)CC3)c2)c(C(=O)NCC2CCCCC2)c1.O=C(O)C(F)(F)F`: 98%.

Molecule `COc1ccc(CNCCc2cccs2)cc1-c1ccc(S(=O)(=O)NCCN2CCCC2)cc1.O=C(O)C(F)(F)F` showed an Inhibition of 99%. Molecule `Br.Cc1cc(C)c(CON2C(=N)N=C(N)NC2(C)C)cc1C` came in with an Inhibition of 92%. Molecule `COc1cccc(OC2CCN(C(=O)c3ccc(-c4ccc(N5CCCC5=O)cc4C)cc3)CC2)c1` displayed an Inhibition of 85%. Still for that read-out and setting: next, `COc1ccc2nccc([C@@H](O)CN3CCC(NCCOc4cccc(F)c4F)CC3)c2c1.O=C(O)C(=O)O`: 100%. On the same count and under the same terms, next, `CN1CC(c2ccccc2)c2cc(O)c(CN3CCCCC3)cc2CC1Cc1ccccc1.Cl` (configuration not stated): 99%; `Br.CCCC1N=C(N)N=C(N)N1c1ccc(CC)cc1` (configuration not stated): 94%; `COc1ccc(CNCc2cccc(-c3ccc(-c4nc5cccc(C)c5[nH]4)cc3)c2)cc1.O=C(O)C(F)(F)F`: 100%. On the same count and under the same terms, as for `Cc1cc(OCC(=O)Nc2ccc(-c3nc4ccccc4[nH]3)cc2)cc(C)c1Cl`, the figure is 99%. The molecule `FC(F)(F)c1ccc2[nH]c(-c3cccc(-c4cccc(CNCCc5ccncc5)c4)c3)nc2c1.O=C(O)C(F)(F)F` returned an Inhibition of 99%. The same measure, in the same setting: next, `CC(=O)C1=NN(c2ccc(C)cc2)C(c2cccs2)N1c1ccccc1` (configuration not stated): 89%. Same read-out and setting: next, `COC(=O)c1cccc(CNCc2ccc(-c3ccc(-c4nc5ccccc5[nH]4)s3)cc2)c1.O=C(O)C(F)(F)F`: 100%; `O=C(NCCN1CCCC1)c1cccc(Nc2nccc(Nc3ccc(Oc4ccccc4)cc3)n2)c1`: 100%. On the same count and under the same terms, as for `COc1cc(NCC(O)CNc2cc(OC)c3ccccc3n2)nc2ccccc12`, the figure is 100%; as for `CCCN(CCC)CCCNc1ccc(C(=O)Nc2ccc(OCC)cc2)cc1[N+](=O)[O-]`, 89%; as for `COc1ccc(O)c(C(=O)NCCc2ccc(OC)c(-c3ccc(C(C)(C)C)cc3)c2)c1`, 88%.

For `CN(C)CCN(C)Cc1ccc(-c2ccc(NC(=O)c3ccc(Cl)cc3)cc2)cc1.O=C(O)C(F)(F)F`, the Inhibition stood at 91%. As to `O=c1cc(NCCC(CNCc2ccc(Br)o2)NCc2cc(Br)cc(Br)c2)[nH]c2ccccc12` (configuration not stated), the Inhibition is 98%.

Regarding `Cc1ccc2c(=O)cc(CCc3cccc(F)c3F)n(CC(=O)N(Cc3ccc(-c4ccc(C(F)(F)F)cc4)cc3)C3CCN(C(C)C)CC3)c2n1.O=C(O)C(O)C(O)C(=O)O`, the Inhibition was found to be 100%. Turning to `CC1CN(c2ccc(NC(=O)c3ccc(F)cc3)cc2)CCN1Cc1cccc(F)c1.O=C(O)C(F)(F)F` (configuration not stated), the Inhibition turned out to be 81%. `N#Cc1ccc(N(CCOC(=O)c2ccc(Br)s2)Cc2ccccc2C(F)(F)F)cc1C(F)(F)F` yielded an Inhibition of 82%.

The molecule `Cc1cccc2nc(-c3cccc(-c4ccc(C(=O)N5CCCCC5C(C)O)cc4)c3)[nH]c12` (configuration not stated) gave an Inhibition of 100%. `O=c1nc2[nH]c3ccccc3n2c(=O)[nH]1` showed an Inhibition of 95%.

A further assay relates to Plasmodium falciparum. Put plainly: GSK_TCMDC: Inhibition of Plasmodium falciparum Dd2 in whole red blood cells, using parasite LDH activity as an index of growth. Test compounds present at 2uM. Type of assay: functional.
On to `Cc1cc(C2CCN(CCCCNC(=O)c3ccc(NC(=O)c4ccc(Cl)cc4)cc3)CC2)c(C)cc1OCc1ccccn1.Cl`, for which the Inhibition worked out at 65%. In the case of `O=C(/C=C/c1ccc(Cl)c(Cl)c1)NCCCCCN1CCC(NC(=O)c2ccc3ccccc3c2)CC1`, the Inhibition is listed as 20%.

With `Cn1cnc2c(Nc3ccncc3)nc(-c3ccc(OC(F)(F)F)cc3)nc21.O=C(O)C(F)(F)F`, the Inhibition is reported as 65%. On the same count and under the same terms, next, `COc1ccc(C2C(C(=O)Nc3cc(OC)c(OC)c(OC)c3)c3cc(OC)c(OC)cc3C(=O)N2C)cc1` (configuration not stated): 100%; `Cc1cc(F)ccc1-c1nc(NCC(O)CNCCc2ccccc2)nc2c1ccc(=O)n2-c1c(F)cccc1F.O=C(O)C(F)(F)F` (configuration not stated): 100%; `Cc1cccc2nc(-c3ccc(-c4ccc(NC(=O)Nc5cccc(C#N)c5)cc4)s3)[nH]c12`: 100%. Same read-out and setting: next, `CS(=O)(=O)CCNCc1ccc(-c2ccc3c(Nc4ccc(Oc5ccccn5)cc4)ccnc3c2)o1`: 99%; `C1=CN(Cc2ccccc2)C=CC1=C1C=Nc2ccccc21`: 69%; `CCCCc1cc(NCC)nc(Nc2ccc(F)cc2)n1`: 56%. Still for that read-out and setting: next, `CCCC(C)Nc1nc(C)cc(N[C@@H](CC(C)C)C(=O)NC2CCCC2)n1.O=C(O)C(F)(F)F` (some centres not stated): 22%; `CN1CCN(Cc2ccc(-c3ccc4c(Nc5ccc(Oc6ccccn6)cc5)ccnc4c3)o2)CC1`: 99%. `COc1ccccc1C1CCN(C2CCC(NC(=O)/C=C/c3cc(F)cc(F)c3)CC2)CC1` (configuration not stated): the Inhibition was determined as 15%.

In turn, `CCCCCCCN1CC[C@@H](CCCc2ccnc3ccc(OCCC4CCNCC4)cc23)[C@@H](CC)C1.Cl` gave an Inhibition of 100%. The same measure, in the same setting: next, `COc1ccc2nc3cc(Cl)ccc3c(NCCO)c2c1.Cl`: 93%; `Cn1c(N)c(N=O)c(=O)[nH]c1=O`: 82%. On the same count and under the same terms, next, `COc1ccc(CCC(C)N2CC(N)C(c3cn(C)c4cnccc34)C2)cc1.Cl` (configuration not stated): 0%; `O=C(Nc1cccc(-c2ccc(-c3nc4ccccc4[nH]3)cc2)c1)c1csnn1`: 21%; `CC(C)NCc1ccc(-c2cccc(CN3CCC(c4ccccc4)CC3)c2)c(C(=O)NCC2CCCCC2)c1.O=C(O)C(F)(F)F`: 76%.

`COc1ccc(CNCCc2cccs2)cc1-c1ccc(S(=O)(=O)NCCN2CCCC2)cc1.O=C(O)C(F)(F)F` yielded an Inhibition of 30%.

As for `Br.Cc1cc(C)c(CON2C(=N)N=C(N)NC2(C)C)cc1C`, the Inhibition was found to be 93%. On to `COc1cccc(OC2CCN(C(=O)c3ccc(-c4ccc(N5CCCC5=O)cc4C)cc3)CC2)c1`, for which the Inhibition worked out at 80%.

In the case of `COc1ccc2nccc([C@@H](O)CN3CCC(NCCOc4cccc(F)c4F)CC3)c2c1.O=C(O)C(=O)O`, the Inhibition was 85%. Still for that read-out and setting: next, `CN1CC(c2ccccc2)c2cc(O)c(CN3CCCCC3)cc2CC1Cc1ccccc1.Cl` (configuration not stated): 99%. On the same count and under the same terms, next, `Br.CCCC1N=C(N)N=C(N)N1c1ccc(CC)cc1` (configuration not stated): 4%; `COc1ccc(CNCc2cccc(-c3ccc(-c4nc5cccc(C)c5[nH]4)cc3)c2)cc1.O=C(O)C(F)(F)F`: 70%; `Cc1cc(OCC(=O)Nc2ccc(-c3nc4ccccc4[nH]3)cc2)cc(C)c1Cl`: 0%.

`FC(F)(F)c1ccc2[nH]c(-c3cccc(-c4cccc(CNCCc5ccncc5)c4)c3)nc2c1.O=C(O)C(F)(F)F` registered an Inhibition of 97%.

Molecule `CC(=O)C1=NN(c2ccc(C)cc2)C(c2cccs2)N1c1ccccc1` (configuration not stated) displayed an Inhibition of 64%. Same read-out and setting: next, `COC(=O)c1cccc(CNCc2ccc(-c3ccc(-c4nc5ccccc5[nH]4)s3)cc2)c1.O=C(O)C(F)(F)F`: 79%; `O=C(NCCN1CCCC1)c1cccc(Nc2nccc(Nc3ccc(Oc4ccccc4)cc3)n2)c1`: 18%; `COc1cc(NCC(O)CNc2cc(OC)c3ccccc3n2)nc2ccccc12`: 93%.

In turn, `CCCN(CCC)CCCNc1ccc(C(=O)Nc2ccc(OCC)cc2)cc1[N+](=O)[O-]` gave an Inhibition of 2%. The same measure, in the same setting: as for `COc1ccc(O)c(C(=O)NCCc2ccc(OC)c(-c3ccc(C(C)(C)C)cc3)c2)c1`, the figure is 91%; as for `CN(C)CCN(C)Cc1ccc(-c2ccc(NC(=O)c3ccc(Cl)cc3)cc2)cc1.O=C(O)C(F)(F)F`, 19%; as for `O=c1cc(NCCC(CNCc2ccc(Br)o2)NCc2cc(Br)cc(Br)c2)[nH]c2ccccc12` (configuration not stated), 90%. On the same count and under the same terms, next, `Cc1ccc2c(=O)cc(CCc3cccc(F)c3F)n(CC(=O)N(Cc3ccc(-c4ccc(C(F)(F)F)cc4)cc3)C3CCN(C(C)C)CC3)c2n1.O=C(O)C(O)C(O)C(=O)O`: 49%; `CC1CN(c2ccc(NC(=O)c3ccc(F)cc3)cc2)CCN1Cc1cccc(F)c1.O=C(O)C(F)(F)F` (configuration not stated): 76%.

The molecule `N#Cc1ccc(N(CCOC(=O)c2ccc(Br)s2)Cc2ccccc2C(F)(F)F)cc1C(F)(F)F` yielded an Inhibition of 48%. In turn, `Cc1cccc2nc(-c3cccc(-c4ccc(C(=O)N5CCCCC5C(C)O)cc4)c3)[nH]c12` (configuration not stated) had an Inhibition of 91%. The same measure, in the same setting: next, `O=c1nc2[nH]c3ccccc3n2c(=O)[nH]1`: 0%.
